# PubChem BioAssay AID1947 (The Scripps Research Institute Molecular Screening Center, 2009)
# About 990 (0.33%) of roughly 300,000 compounds were called active. The entries come from a sample that favours actives as a whole. Unmarked numbers belong to inactive results.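 Rule for the calls: active = inhibition above the screen mean inhibition plus 3 SD, computed separately per campaign (cut at about 18% in these data); inactive = the rest.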
# Test system: Fam108B (ABHD17B) serine hydrolase [Mus musculus]
# Assay: mouse Fam108B serine hydrolase inhibitors, primary screen, counter-screen for RBBP9 inhibitor project, biochemical, fluorescence polarization (AID 1947);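 note: inhibitors lower polarization as less probe binds the enzyme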
# Conditions: recombinant Fam108B, FP-Rh probe fluorescence polarization; at 9.51 µM; stronger effect = higher value
row,Compound,inhibition
1,CC(C)(C)c1ccc(/C=C2\SC(=O)N=C2N)cc1,-2.33%
2,O=C(CCCn1c(SCC(=O)c2ccc(F)cc2)nc2ccccc2c1=O)NCc1ccco1,-1.64%
3,CC(C)[C@H](NC(=O)N1CC(=O)Nc2ccccc21)C(=O)N[C@@H](Cc1c[nH]c2ccccc12)C(=O)O,0.98%
4,O=C(NCc1ccccn1)c1ccc2nc(-c3ccco3)c(-c3ccco3)nc2c1,39.1% (active)
5,CCC(=O)Nc1cccc(C2=NOC3(C2)C[C@@H](C(N)=O)N(C(=O)c2cc([N+](=O)[O-])cc([N+](=O)[O-])c2C)C3)c1 (some centres undefined),3.54%
6,COc1ccccc1C1C(C#N)=C(N)Oc2c1c(-c1ccccc1)nn2-c1ccccc1 (centres undefined),24.5% (active)
7,COc1ccc(OC)c(/C=C/C(=O)OCC(=O)Nc2ccc3c(c2)OCCO3)c1,-4.2%
8,Cc1nc2scc(-c3cccs3)c2c(=O)n1N,7.81%
9,CC(=O)Nc1ccc(Oc2ccc3c(c2)C(=O)NC3=O)cc1,0.73%
10,O=C(CCC(=O)n1ncc2ccccc21)NCc1ccccc1Cl,0.79%
11,CCOc1ccc(NC(=O)COc2ccc(S(=O)(=O)N3CCCC3)cc2)cc1,-2.57%
12,N#CCC(=O)N/N=C/c1cn(Cc2ccc3ccccc3c2)c2ccccc12,-6.56%
13,COc1ccc(-c2csc(NC(=O)COC(=O)c3ccc(Br)o3)n2)cc1,-1.38%
14,Cc1nc(NC(=O)c2cccc(Cl)c2)sc1-c1csc(Nc2cccc(Cl)c2)n1,61.2% (active)
15,COc1cccc(C(=O)N2CCC(n3nccc3NC(=O)C3CCOC3)CC2)c1 (centres undefined),5.08%
16,Cc1nn(Cc2ccc(F)cc2)c(C)c1NC(=O)c1noc2c1CCc1ccccc1-2,-3.92%
17,COc1cc(/C=C/C(=O)OCC(=O)Nc2cccc(Oc3ccccc3)c2)ccc1O,6.01%
18,FC(F)(F)c1cc(-c2ccco2)nc(NCc2ccc(Cl)cc2)n1,-10.7%
19,CC(/C=N/NC(=O)c1ccncc1)=C\c1ccco1,-1.58%
20,COC(=O)CSc1nccc(-c2cccs2)n1,25.3% (active)
21,Oc1ccc(/C=N/Nc2nc(-c3ccccc3F)nc3ccccc23)c(O)c1,41% (active)
22,O=C(N/N=C/c1sc(N2CCCCC2)nc1-c1cccs1)c1cccnc1,30.7% (active)

row,Compound,inhibition
1,CC(N=Cc1nc(-c2ccccc2)oc1O)c1ccccc1 (centres undefined),4.55%
2,C=CCNC(=O)CSc1nc2scc(-c3ccco3)c2c(=O)n1CC=C,-0.48%
3,COc1ccc(OCc2nnc3n2N=C(c2ccccc2)C(CC(=O)O)S3)cc1 (centres undefined),-0.94%
4,c1ccc(C2=Nc3cccc4cccc(c34)N2)cc1,31.5% (active)
5,COc1ccc(C)cc1S(=O)(=O)NCCc1ccccc1,1.15%
6,CC(=O)NC1=NN(C(C)=O)C(C)(c2ccc(Cl)s2)S1 (centres undefined),-2.49%
7,CCOc1ccc(N2CC(C(=O)NCCN3C(=O)S/C(=C\c4cccnc4)C3=O)CC2=O)cc1 (centres undefined),0.71%
8,O=c1cc(O)nc(SCc2ccccc2Cl)[nH]1,-1.05%
9,CCOC(=O)c1c(N)sc(C(C)=O)c1C,2.44%
10,Cc1cc(-c2csc(N)n2)c(C)n1Cc1ccccc1,1%
11,Cc1cc(C)cc(NC(=O)NCc2ccccn2)c1,-2.47%
12,CCOc1cnc(-c2c(-c3ccccc3Cl)noc2C)o1,-3.64%
13,CO/N=C/c1ccc(N2CCN(C(=O)c3cccc(Cl)c3)CC2)c([N+](=O)[O-])c1,4.08%
14,Cc1nc([N+](=O)[O-])c(NCCCO)n1Cc1ccccc1,1.87%
15,CCC(=O)c1ccc(OCC(=O)OCC(=O)NC2CCCCCC2)cc1,2.33%
16,COc1ccc(-c2nc(CS(=O)CC(=O)NCc3ccccn3)c(C)o2)cc1 (centres undefined),22.4% (active)
17,Oc1oc(-c2ccccc2Br)nc1/C=N/c1ccccn1,25.5% (active)
18,Oc1ccc(C2Nc3cccc4cccc(c34)N2)cc1,44.7% (active)
19,Cc1ccccc1N1CC(C(=O)Nc2nnc(SCCC3OCCO3)s2)CC1=O (centres undefined),5.32%
20,O=C(CSc1nnc(C2CC2)n1Cc1ccccc1)Nc1cccnc1Cl,1.49%
21,COc1cccc(C2Nc3cccc4cccc(c34)N2)c1,23% (active)
22,CC1=CC2=NC(=O)CC(C)(C(=O)N(CC(=O)NC(C)(C)C)Cc3ccccc3)N2C=C1 (centres undefined),0.82%

row,Compound,inhibition
1,O=C(COC(=O)/C=C/c1cn(-c2ccccc2)nc1-c1cccnc1)Nc1ccc(Cl)cc1Cl,-13.2%
2,CCN(CC(=O)NCc1ccc(Cl)cc1)C(=O)CSc1ccccc1,1.51%
3,CC(C)C(=O)N1CCC2(CC1)Oc1ccc(F)cc1C(=O)C21CC(c2ccccc2)=NO1 (centres undefined),1.14%
4,CCCCCCC(=O)Nc1nc(C)c(-c2csc(Nc3cccc(OC)c3)n2)s1,12.5%
5,CC(=O)c1ccc(-c2ccc(Cn3c(C)nc4cc(N)c(C)nc43)cc2)cc1,-2.95%
6,COc1ccc(N2CCN(S(=O)(=O)c3cc4c5c(c3)C(C)C(=O)N5CCC4)CC2)cc1 (centres undefined),2.45%
7,CC(C)Nc1ccc(-n2nc3ccccc3[n+]2[O-])cc1,1.5%
8,COc1cccc(-c2nc(CS(=O)CC(=O)NCc3ccc(F)cc3)c(C)o2)c1 (centres undefined),1.48%
9,CC(=O)Nc1cccc(-c2csc(Nc3cccc(C)n3)n2)c1,5.89%
10,O=C1NC(c2cccc(Cl)c2)Nc2ccccc21 (centres undefined),-1.96%
11,CC(O)c1ccc(OCCN(C)c2ccccn2)cc1 (centres undefined),8.79%
12,CC(C)c1ccc2oc(=O)cc(CN3CCN(Cc4ccccc4)CC3)c2c1,0.92%
13,N/C(=N\OC(=O)CCc1ccccc1)c1cccnc1,-0.43%
14,COCCN1CCn2c(nc3cc(NS(C)(=O)=O)ccc32)C1,2.47%
15,Cc1ccc(-n2ncc3c(=O)n(-c4ccc(C)c(C)c4)c(-c4ccco4)nc32)cc1,-5.3%
16,COc1ccc(NC(=O)CSc2nnc(Cc3ccccc3)c(=O)n2N)cc1,0.31%
17,Cc1cc(=O)oc2c3c(cc(OCC(=O)NCc4ccccn4)c12)OC(C)(C)CC3,-1.76%
18,COc1ccc(OC)c(Nc2nc(-c3ccc(O)c(O)c3)cs2)c1,20.1% (active)
19,COc1ccc(NC(=O)CCCN2C(=O)C(c3ccccc3)Oc3cccnc32)cc1 (centres undefined),-1.86%
20,COc1cc(NC(=O)COC(=O)c2cnc(C)cn2)c(C)cc1[N+](=O)[O-],-0.2%
